# Measurements published in the supplement of paper PMC9262897, “Low-cost anti-mycobacterial drug discovery using engineered E. coli” (Nature Communications, 2022).
# Counter-ions that a name gives are not always drawn. ± gives the standard deviation of the averaged measurements.
# System: E. coli TESEC Mtb DapB
# Assay: growth (OD600 after 10 h); higher = more growth (less inhibition)
# Conditions: arabinose induction (level): High; compound 0.1 mM; raw OD600 reference: median of DMSO wells […], cell-free background 0.041
# Experimental: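 TESEC E. coli strains in which the native enzyme is deleted and replaced by arabinose-inducible Mtb Asd, DapB, CysH or TrpD, each grown in its selective medium. Strains were screened against the Prestwick library at 0.1 mM and 1% DMSO in 384-well format at low and high arabinose induction. Growth is read as OD600 after 10 h in triplicate.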
row,Structure (SMILES),growth
1,CN(C)CCCN1c2ccccc2CCc2ccc(Cl)cc21 [Clomipramine hydrochloride],0.0466 ± 0.00055
2,NC(=O)C(c1ccccc1)(c1ccccc1)[C@@H]1CCN(CCc2ccc3c(c2)CCO3)C1 [Darifenacin hydrobromide],0.186 ± 0.0081
3,COc1cc(C(=O)NCc2ccc(OCCN(C)C)cc2)cc(OC)c1OC [Trimethobenzamide hydrochloride],0.203 ± 0.021
4,O=C1OCCN1/N=C/c1ccc([N+](=O)[O-])o1 [Furazolidone],0.114 ± 0.0074
5,C=C1C[C@H]2[C@@H]3C=C(C)C4=CC(=O)CC[C@]4(C)[C@H]3CC[C@]2(C)[C@@]1(OC(C)=O)C(C)=O [Melengestrol acetate],0.187 ± 0.0082
6,C#C[C@]1(O)CC[C@H]2[C@@H]3CCC4=Cc5oncc5C[C@]4(C)[C@H]3CC[C@@]21C [Danazol],0.169 ± 0.0079
7,CC(=O)Oc1ccc(C(c2ccc(OC(C)=O)cc2)c2ccccn2)cc1 [Bisacodyl],0.19 ± 0.011
8,CC(=C(CCO)SSCC1CCCO1)N(C=O)Cc1cnc(C)nc1N (stereo in doubt) [Fursultiamine Hydrochloride],0.195 ± 0.024
9,CN(C)CCOC1=Cc2ccccc2Sc2ccc(Cl)cc21 [Zotepine],0.171 ± 0.019
10,CO/N=C(\C(=O)N[C@@H]1C(=O)N2C(C(=O)O)=C(COC(N)=O)CS[C@H]12)c1ccco1 [Cefuroxime sodium salt],0.229 ± 0.013
11,COc1ccc2c3c1O[C@H]1C[C@@H](O)C=C[C@@]31CCN(C)C2 [Galanthamine hydrobromide],0.186 ± 0.012
12,NS(=O)(=O)c1cc2c(cc1Cl)N=C(CSCc1ccccc1)NS2(=O)=O [Benzthiazide],0.194 ± 0.016
13,Cc1onc(-c2c(F)cccc2Cl)c1C(=O)N[C@@H]1C(=O)N2[C@@H]1SC(C)(C)[C@@H]2C(=O)O [Flucloxacillin sodium],0.196 ± 0.0025
14,Cc1nc(=O)c2cc(CN(C)c3ccc(C(=O)N[C@@H](CCC(=O)O)C(=O)O)s3)ccc2[nH]1 [Raltitrexed],0.188 ± 0.015
15,CC(CCc1ccccc1)NCC(O)c1ccc(O)c(C(N)=O)c1 (stereo not given) [Labetalol hydrochloride],0.186 ± 0.0091
16,CN1Cc2c(N)cccc2C(c2ccccc2)C1 (stereo not given) [Nomifensine maleate],0.175 ± 0.013
17,O=C(O)c1cc(/N=N/c2ccc(S(=O)(=O)Nc3ccccn3)cc2)ccc1O [Sulfasalazine],0.207 ± 0.018
18,CCOC(=O)[N-]c1c[n+](N2CCOCC2)no1 [Molsidomine],0.207 ± 0.022
19,Cc1ccc(Cl)c(Nc2ccccc2C(=O)O)c1Cl [Meclofenamic acid sodium salt monohydrate],0.118 ± 0.021
20,C[C@H](CCC(=O)O)[C@H]1CC[C@H]2[C@@H]3[C@@H](O)C[C@@H]4C[C@H](O)CC[C@]4(C)[C@H]3CC[C@]12C [Urosiol],0.168 ± 0.012

# Same assay, conditions: arabinose induction (level): Low; compound 0.1 mM; raw OD600 reference: median of DMSO wells 0.227, cell-free background 0.041
row,Structure (SMILES),growth
1,CN(C)CCCN1c2ccccc2CCc2ccc(Cl)cc21 [Clomipramine hydrochloride],0.0467 ± 0.00083
2,NC(=O)C(c1ccccc1)(c1ccccc1)[C@@H]1CCN(CCc2ccc3c(c2)CCO3)C1 [Darifenacin hydrobromide],0.205 ± 0.015
3,COc1cc(C(=O)NCc2ccc(OCCN(C)C)cc2)cc(OC)c1OC [Trimethobenzamide hydrochloride],0.253 ± 0.018
4,O=C1OCCN1/N=C/c1ccc([N+](=O)[O-])o1 [Furazolidone],0.112 ± 0.012
5,C=C1C[C@H]2[C@@H]3C=C(C)C4=CC(=O)CC[C@]4(C)[C@H]3CC[C@]2(C)[C@@]1(OC(C)=O)C(C)=O [Melengestrol acetate],0.211 ± 0.036
6,C#C[C@]1(O)CC[C@H]2[C@@H]3CCC4=Cc5oncc5C[C@]4(C)[C@H]3CC[C@@]21C [Danazol],0.176 ± 0.0079
7,CC(=O)Oc1ccc(C(c2ccc(OC(C)=O)cc2)c2ccccn2)cc1 [Bisacodyl],0.2324 ± 0.0015
8,CC(=C(CCO)SSCC1CCCO1)N(C=O)Cc1cnc(C)nc1N (stereo in doubt) [Fursultiamine Hydrochloride],0.247 ± 0.012
9,CN(C)CCOC1=Cc2ccccc2Sc2ccc(Cl)cc21 [Zotepine],0.1696 ± 0.0015
10,CO/N=C(\C(=O)N[C@@H]1C(=O)N2C(C(=O)O)=C(COC(N)=O)CS[C@H]12)c1ccco1 [Cefuroxime sodium salt],0.16 ± 0.009
11,COc1ccc2c3c1O[C@H]1C[C@@H](O)C=C[C@@]31CCN(C)C2 [Galanthamine hydrobromide],0.195 ± 0.016
12,NS(=O)(=O)c1cc2c(cc1Cl)N=C(CSCc1ccccc1)NS2(=O)=O [Benzthiazide],0.21 ± 0.012
13,Cc1onc(-c2c(F)cccc2Cl)c1C(=O)N[C@@H]1C(=O)N2[C@@H]1SC(C)(C)[C@@H]2C(=O)O [Flucloxacillin sodium],0.259 ± 0.034
14,Cc1nc(=O)c2cc(CN(C)c3ccc(C(=O)N[C@@H](CCC(=O)O)C(=O)O)s3)ccc2[nH]1 [Raltitrexed],0.198 ± 0.029
15,CC(CCc1ccccc1)NCC(O)c1ccc(O)c(C(N)=O)c1 (stereo not given) [Labetalol hydrochloride],0.209 ± 0.017
16,CN1Cc2c(N)cccc2C(c2ccccc2)C1 (stereo not given) [Nomifensine maleate],0.181 ± 0.025
17,O=C(O)c1cc(/N=N/c2ccc(S(=O)(=O)Nc3ccccn3)cc2)ccc1O [Sulfasalazine],0.231 ± 0.03
18,CCOC(=O)[N-]c1c[n+](N2CCOCC2)no1 [Molsidomine],0.23 ± 0.02
19,Cc1ccc(Cl)c(Nc2ccccc2C(=O)O)c1Cl [Meclofenamic acid sodium salt monohydrate],0.123 ± 0.016
20,C[C@H](CCC(=O)O)[C@H]1CC[C@H]2[C@@H]3[C@@H](O)C[C@@H]4C[C@H](O)CC[C@]4(C)[C@H]3CC[C@]12C [Urosiol],0.206 ± 0.03
